Experimental data as given in PubChem BioAssay AID1159580 (chemical genetic matrix, 2015).
Hit rate of the full screen: of about 5,500 compounds, about 2,000 (36%) were called active. About 18% were inconclusive and are not listed. Rule as the data show it: active = normalized growth mostly below about 0.91 (no sharp cut-off); inconclusive = no clear call, values can overlap the other calls; inactive = mostly above about 0.92. The list shows a part of the results.

Test: chemical genetic growth profiling, strain panel (AID 1159580);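 also: tested at 20 µM; growth read once vehicle control cultures reached saturation at 30 °C; 1 = growth at the plate median or of vehicle wells; lower values mean less growth of the strain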
Conditions: growth OD
[1] = S. cerevisiae deletion strains, locus YAL013W, strain DEP1, stronger effect = lower value
[2] = S. cerevisiae deletion strains, locus YBR229C, strain ROT2, stronger effect = lower value
[3] = S. cerevisiae deletion strains, locus YDL101C, strain DUN1, stronger effect = lower value
[4] = S. cerevisiae deletion strains, locus YDR150W, strain NUM1, stronger effect = lower value
[5] = S. cerevisiae deletion strains, locus YEL061C, strain CIN8, stronger effect = lower value
[6] = S. cerevisiae deletion strains, locus YGR078C, strain PAC10, stronger effect = lower value
[7] = S. cerevisiae deletion strains, locus YGR229C, strain SMI1, stronger effect = lower value
[8] = S. cerevisiae deletion strains, locus YHR030C, strain SLT2, stronger effect = lower value
[9] = S. cerevisiae deletion strains, locus YHR087W, strain rtc3, stronger effect = lower value
[10] = S. cerevisiae deletion strains, locus YJL187C, strain SWE1, stronger effect = lower value
[11] = S. cerevisiae deletion strains, locus YJR043C, strain POL32, stronger effect = lower value
[12] = S. cerevisiae deletion strains, locus YJR075W, strain HOC1, stronger effect = lower value
[13] = S. cerevisiae deletion strains, locus YKL190W, strain CNB1, stronger effect = lower value
[14] = S. cerevisiae deletion strains, locus YLR039C, strain RIC1, stronger effect = lower value
[15] = S. cerevisiae deletion strains, locus YLR058C, strain SHM2 (second series), stronger effect = lower value
[16] = S. cerevisiae deletion strains, locus YLR085C, strain ARP6, stronger effect = lower value
[17] = S. cerevisiae deletion strains, locus YLR262C, strain YPT6, stronger effect = lower value
[18] = S. cerevisiae deletion strains, locus YML094W, strain GIM5, stronger effect = lower value
[19] = S. cerevisiae deletion strains, locus YMR219W, strain ESC1, stronger effect = lower value
[20] = S. cerevisiae deletion strains, locus YMR263W, strain SAP30, stronger effect = lower value
[21] = S. cerevisiae deletion strains, locus YNL128W, strain TEP1, stronger effect = lower value
[22] = S. cerevisiae deletion strains, locus YNL153C, strain GIM3, stronger effect = lower value
[23] = S. cerevisiae deletion strains, locus YNL298W, strain CLA4 (second series), stronger effect = lower value
[24] = S. cerevisiae deletion strains, locus YNL322C, strain KRE1, stronger effect = lower value
[25] = S. cerevisiae deletion strains, locus YNR030W, strain Alg12, stronger effect = lower value
[26] = S. cerevisiae deletion strains, locus YPL055C, strain LGE1, stronger effect = lower value
[27] = S. cerevisiae deletion strains, locus YPL241C, strain CIN2, stronger effect = lower value
[28] = S. cerevisiae deletion strains, locus YPR135W, strain CTF4, stronger effect = lower value
[29] = S. cerevisiae deletion strains, locus YMR307W, strain GAS1, stronger effect = lower value
[30] = S. cerevisiae deletion strains, locus YOL006C, strain TOP1, stronger effect = lower value

Measured: normalized growth

Cc1cccc(NC(=O)c2ccccc2)c1
inactive: [1] 0.961 | [2] 0.958 | [3] 0.991 | [4] 0.974 | [5] 0.945 | [6] 0.951 | [7] 0.977 | [8] 0.827 | [9] 0.937 | [10] 0.946 | [11] 0.952 | [12] 0.913 | [13] 0.988 | [14] 0.809 | [15] 0.981 | [16] 0.897 | [17] 0.854 | [18] 0.924 | [19] 0.967 | [20] 0.973 | [21] 0.992 | [22] 0.973 | [23] 0.887 | [24] 0.98 | [25] 0.951 | [26] 0.971 | [27] 0.91 | [28] 0.798

O=C(Nc1cc(-c2ccccc2)[nH]n1)c1ccccc1
inactive: [1] 0.938 | [2] 0.947 | [3] 0.935 | S. cerevisiae deletion strains, locus YDL134C, strain PPH21, stronger effect = lower value 0.923 | [4] 1.03 | [6] 0.936 | [9] 0.913 | [12] 0.902 | [15] 0.982 | [18] 0.888 | [19] 0.968 | [21] 0.973 | [22] 0.946 | [23] 0.844 | [24] 0.988 | [26] 0.907 | [27] 0.865
active: [5] 0.867 | [8] 0.619 | [11] 0.919 | [13] 0.89 | [14] 0.719 | [16] 0.634 | [17] 0.79 | [29] 0.492 | [25] 0.867 | [30] 0.63 | [28] 0.488

CC(C)(C)c1ccc(-c2cc(NC(=O)c3ccc(Cl)cc3)n[nH]2)cc1
inactive: S. cerevisiae deletion strains, locus YAR019C, strain CDC15, stronger effect = lower value 0.986 | S. cerevisiae deletion strains, locus YBL105C, strain PKC1, stronger effect = lower value 1.02 | S. cerevisiae deletion strains, locus YBR135W, strain CKS1, stronger effect = lower value 1.02 | S. cerevisiae deletion strains, locus YBR136W, strain MEC1, stronger effect = lower value 1.01 | S. cerevisiae deletion strains, locus YBR160W, strain CDC28, stronger effect = lower value 0.99 | S. cerevisiae deletion strains, locus YDL017W, strain CDC7, stronger effect = lower value 1 | S. cerevisiae deletion strains, locus YDL028C, strain MPS1, stronger effect = lower value 1.03 | [3] 1.01 | S. cerevisiae deletion strains, locus YDL108W, strain KIN28, stronger effect = lower value 1.01 | S. cerevisiae deletion strains, locus YDL132W, strain cdc53, stronger effect = lower value 1.03 | S. cerevisiae deletion strains, locus YDL214C, strain PRR2, stronger effect = lower value 1.04 | S. cerevisiae deletion strains, locus YDR052C, strain DBF4, stronger effect = lower value 0.995 | S. cerevisiae deletion strains, locus YDR054C, strain cdc34, stronger effect = lower value 1.01 | S. cerevisiae deletion strains, locus YDR226W, strain ADK1, stronger effect = lower value 1.01 | S. cerevisiae deletion strains, locus YDR477W, strain SNF1, stronger effect = lower value 1.02 | S. cerevisiae deletion strains, locus YER123W, strain YCK3, stronger effect = lower value 1.01 | S. cerevisiae deletion strains, locus YER133W, strain GLC7, stronger effect = lower value 1.02 | S. cerevisiae deletion strains, locus YFL009W, strain cdc4, stronger effect = lower value 1.02 | S. cerevisiae deletion strains, locus YFL029C, strain CAK1, stronger effect = lower value 1.01 | S. cerevisiae deletion strains, locus YFR003C, strain YPI1, stronger effect = lower value 1.01 | S. cerevisiae deletion strains, locus YFR019W, strain FAB1, stronger effect = lower value 1.01 | S. cerevisiae deletion strains, locus YFR028C, strain CDC14, stronger effect = lower value 1.01 | S. cerevisiae deletion strains, locus YGR040W, strain KSS1, stronger effect = lower value 1.03 | S. cerevisiae deletion strains, locus YGR052W, strain FMP48, stronger effect = lower value 0.995 | S. cerevisiae deletion strains, locus YGR092W, strain DBF2, stronger effect = lower value 0.933 | [8] 1.08 | S. cerevisiae deletion strains, locus YHR079C, strain IRE1, stronger effect = lower value 1.1 | S. cerevisiae deletion strains, locus YHR082C, strain KSP1, stronger effect = lower value 1.1 | S. cerevisiae deletion strains, locus YHR205W, strain SCH9, stronger effect = lower value 0.96 | S. cerevisiae deletion strains, locus YIL147C, strain SLN1, stronger effect = lower value 1.04 | S. cerevisiae deletion strains, locus YJL095W, strain BCK1, stronger effect = lower value 0.999 | S. cerevisiae deletion strains, locus YJL128C, strain PBS2, stronger effect = lower value 0.978 | S. cerevisiae deletion strains, locus YJL157C, strain FAR1, stronger effect = lower value 1.01 | S. cerevisiae deletion strains, locus YJR016C, strain ILV3, stronger effect = lower value 1.03 | S. cerevisiae deletion strains, locus YJR066W, strain TOR1 (second series), stronger effect = lower value 0.983 | S. cerevisiae deletion strains, locus YJR066W, strain TOR1, stronger effect = lower value 1.05 | S. cerevisiae deletion strains, locus YKL048C, strain ELM1, stronger effect = lower value 1.03 | S. cerevisiae deletion strains, locus YKL067W, strain YNK1, stronger effect = lower value 1.02 | S. cerevisiae deletion strains, locus YKL101W, strain HSL1, stronger effect = lower value 1.05 | S. cerevisiae deletion strains, locus YKL193C, strain SDS22, stronger effect = lower value 1.03 | S. cerevisiae deletion strains, locus YKL203C, strain TOR2, stronger effect = lower value 1.09 | S. cerevisiae deletion strains, locus YLR113W, strain HOG1, stronger effect = lower value 1.03 | S. cerevisiae deletion strains, locus YLR133W, strain CKI1, stronger effect = lower value 1.02 | S. cerevisiae deletion strains, locus YLR403W, strain SFP1, stronger effect = lower value 0.971 | S. cerevisiae deletion strains, locus YML070W, strain DAK1, stronger effect = lower value 1.04 | S. cerevisiae deletion strains, locus YMR001C, strain CDC5, stronger effect = lower value 1 | S. cerevisiae deletion strains, locus YMR205C, strain PFK2 (second series), stronger effect = lower value 0.99 | S. cerevisiae deletion strains, locus YMR277W, strain FCP1, stronger effect = lower value 1.02 | S. cerevisiae deletion strains, locus YNL006W, strain LST8, stronger effect = lower value 0.999 | S. cerevisiae deletion strains, locus YNL020C, strain ARK1, stronger effect = lower value 1.03 | S. cerevisiae deletion strains, locus YNL161W, strain CBK1, stronger effect = lower value 1.02 | S. cerevisiae deletion strains, locus YNL183C, strain NPR1, stronger effect = lower value 1.04 | S. cerevisiae deletion strains, locus YNL207W, strain RIO2, stronger effect = lower value 1.01 | S. cerevisiae deletion strains, locus YNL222W, strain SSU72, stronger effect = lower value 0.992 | S. cerevisiae deletion strains, locus YNL307C, strain MCK1 (second series), stronger effect = lower value 1 | S. cerevisiae deletion strains, locus YOL078W, strain AVO1, stronger effect = lower value 1.01 | S. cerevisiae deletion strains, locus YOL136C, strain PFK27, stronger effect = lower value 1.03 | S. cerevisiae deletion strains, locus YOR061W, strain CKA2, stronger effect = lower value 0.993 | S. cerevisiae deletion strains, locus YOR119C, strain RIO1, stronger effect = lower value 1.1 | S. cerevisiae deletion strains, locus YOR231W, strain MKK1, stronger effect = lower value 1.02 | S. cerevisiae deletion strains, locus YOR329C, strain SCD5, stronger effect = lower value 1.04 | S. cerevisiae deletion strains, locus YPL031C, strain PHO85, stronger effect = lower value 1.02 | S. cerevisiae deletion strains, locus YPL153C, strain RAD53, stronger effect = lower value 1.01 | S. cerevisiae deletion strains, locus YPL204W, strain HRR25, stronger effect = lower value 1.01 | S. cerevisiae deletion strains, locus YPL209C, strain IPL1, stronger effect = lower value 1.01 | S. cerevisiae deletion strains, locus YPR025C, strain CCL1, stronger effect = lower value 1 | S. cerevisiae deletion strains, locus YPR106W, strain ISR1, stronger effect = lower value 1.01 | S. cerevisiae deletion strains, locus YPR111W, strain DBF20, stronger effect = lower value 1 | S. cerevisiae deletion strains, strain NNK1, stronger effect = lower value 1.01 | S. cerevisiae deletion strains, strain TSCII, stronger effect = lower value 1.03
active: S. cerevisiae deletion strains, locus YPL256C, strain CLN2, stronger effect = lower value 1.21 [resistant]

O=c1cc(-c2ccccc2)[nH]c2nc(Cl)ccc12
inactive: S. cerevisiae deletion strains, locus YAL040C, strain CLN3, stronger effect = lower value 0.964 | S. cerevisiae deletion strains, locus YCL061C, strain MRC1 (second series), stronger effect = lower value 1 | [4] 1.01 | S. cerevisiae deletion strains, locus YDR363W, strain ESC2, stronger effect = lower value 0.979 | S. cerevisiae deletion strains, locus YER002W, strain NOP16, stronger effect = lower value 1.03 | [21] 0.962 | S. cerevisiae deletion strains, locus YNL175C, strain NOP13, stronger effect = lower value 0.989 | S. cerevisiae deletion strains, locus YNL197C, strain WHI3, stronger effect = lower value 1.01 | S. cerevisiae deletion strains, locus YNL224C, strain SQS1, stronger effect = lower value 0.977 | S. cerevisiae deletion strains, locus YOR083W, strain WHI5 (second series), stronger effect = lower value 0.989 | [26] 0.997 | [27] 1

CC(C)(C)c1cc(C(=O)NN)n[nH]1
inactive: [1] 1.01 | [2] 1.01 | [3] 0.973 | [4] 0.995 | [5] 1.01 | [6] 0.996 | [7] 1 | [8] 1.06 | [9] 1 | [10] 0.988 | [11] 0.997 | [12] 0.979 | [14] 1.08 | [15] 0.995 | [16] 1.15 | [17] 1.04 | [18] 1.04 | [19] 1 | [20] 0.984 | [29] 1 | [22] 0.991 | [23] 1.01 | [24] 0.997 | [25] 1 | [30] 1.09 | [26] 1.04 | [27] 0.953 | [28] 1.21 | S. cerevisiae strains, strain wild type, stronger effect = lower value 1.01
